Reference: PubChem BioAssay (NCATS)
Several values for one entry are separate records, joined by “and”; a condition that tells them apart may be missing. Equal entries are not always repeated. Results filed as inconclusive are left out. Activity calls are given as the source filed them. Unless noted, the call rests on the fitted dose curve; in most records, active means well fitted curve in the direction sought with a large enough effect; inconclusive means small, poorly fitted or top-dose-only effect, or another doubt; inactive means no such curve, though single readings can be large; an effect the other way counts as inactive or inconclusive.

How the values were obtained:
[1] = qHTS for compounds that reverse cellular toxicity of Amyloid beta (A-beta) peptide in yeast: LOPAC Validation Assay (AID 720559);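 further: plate controls were DMSO for no effect and equimolar ferric chloride plus clioquinol rescue for full effect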
Outline: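 Here, A-beta-toxic yeast grow with test compounds at 30 C for 48 hr before optical density at 600 nm is recorded; data are normalized against DMSO and the FeCl3-clioquinol control.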

[2] = qHTS for Activators of Parkin Expression: LOPAC Validation Assay (NLuc Reporter) (AID 720572)
Outline: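 NLuc signal, read 10 min after reagent and following a prior FLuc read, is normalized to DMSO (0) and positive controls (100%). Cells: neuronal Parkin-promoter coincidence reporter line; compounds tested 7-point, 24 h, 37 C, 5% CO2.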

[3] = qHTS for Activators of Parkin Expression: LOPAC Validation Assay (FLuc Reporter) (AID 720573)
Outline: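 Readout is FLuc luminescence from neuronal reporter cells (Parkin promoter, FLuc plus NLuc) after 24 h compound exposure in dose response. Values normalized to neutral DMSO and positive-control compounds.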

[4] = target: T1, Hexokinase-4 (Homo sapiens) + Glucokinase regulatory protein (Homo sapiens) (UniProt P35557+Q14397); assay: qHTS assay for inhibitors of recombinant human GCK-GKRP interaction: Diaphorase-coupled assay (AID 743205)
Outline: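 Signal derives from resorufin generated by diaphorase, linked to GCK turnover of glucose (5 mM) and ATP (0.4 mM). Enzyme complex was added after a 20-minute compound preincubation and monitored for 30 minutes.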

[5] = target: T1, Hexokinase-4 (Homo sapiens) + Glucokinase regulatory protein (Homo sapiens); assay: qHTS assay for inhibitors of recombinant human GCK-GKRP interaction: ADP-Glo assay (AID 743206);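 further: plate controls were DMSO plus enzyme for no effect and no enzyme for full effect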
Outline: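 Pin-transferred compounds meet a 15 nM GST-GCK/15 nM FLAG-GKRP/2 uM S6P mix (dispense concentrations). ATP is then added to 0.4 mM final with 5 mM glucose, and the reaction runs 60 min at room temperature. ADP is quantified luminescently.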

[6] = qHTS for small molecule inhibitors of Yes1 kinase: Counter Assay (AID 686950);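 further: no kinase present so only ADP-Glo detection of a fixed ADP amount is tested; luminescence from ADP-Glo reporting ADP in a fixed ATP and ADP mixture; series mostly up to about 77 µM; 0% = DMSO wells with ATP plus ADP and -100% = ATP-only wells without ADP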
Outline: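 No kinase present; 0.08 mM ATP + 0.02 mM ADP in 50 mM Tris pH 7.5, 10 mM MgCl2, 150 mM NaCl, 1 mM DTT; 20 min compound preincubation, 60 min RT, ADP-Glo luminescence, normalized to ATP/ADP (max) and ATP-only (min).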

[7] = qHTS assay for small molecule agonists of the antioxidant response element (ARE) signaling pathway measured by Nrf2-dependant transcriptional activity (AID 720636; active means well fitted curve in the direction sought with a large enough effect in the repeat runs; an effect the other way counts as inactive or inconclusive; further: potency means the concentration at half of the fitted maximal effect)
Outline: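 Attachment 6 hr at 37 C, then compound versus DMSO vehicle for 16 hr in ARE-luc HepG2 cells (1% dialyzed FBS); luminescence recorded 30 min after ONE-Glo addition at room temperature.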

[8] = qHTS assay for small molecule antagonists of the retinoid-related orphan receptor gamma (ROR-gamma) signaling pathway - cell viability counter screen (AID 720652; active means well fitted curve in the direction sought with a large enough effect in the repeat runs; an effect the other way counts as inactive or inconclusive;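 further: compound exposure lasted 16 hr before ATP read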; further: potency means the concentration at half of the fitted maximal effect)
Outline: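 ATP-based viability readout in the ROR-gamma reporter CHO cells after 16 hr compound exposure under doxycycline induction.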

[9] = qHTS assay for small molecule agonists of the antioxidant response element (ARE) signaling pathway measured by Nrf2-dependant transcriptional activity - cell viability counter screen (AID 720653; active means well fitted curve in the direction sought with a large enough effect in the repeat runs; an effect the other way counts as inactive or inconclusive; further: potency means the concentration at half of the fitted maximal effect; on max response: on the % scale 0 is the no-effect control and ±100 the full control effect); details: ARE-bla HepG2 viability, CellTiter-Glo ATP luminescence, 16 h; max response: hits give low values
Outline: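 ARE-bla HepG2 cells treated with compounds for 16 h at 37C; this counter screen measures viability as intracellular ATP by CellTiter-Glo luminescence after 30 min at room temperature.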

T1 sequence (P35557 whole entry, looked up): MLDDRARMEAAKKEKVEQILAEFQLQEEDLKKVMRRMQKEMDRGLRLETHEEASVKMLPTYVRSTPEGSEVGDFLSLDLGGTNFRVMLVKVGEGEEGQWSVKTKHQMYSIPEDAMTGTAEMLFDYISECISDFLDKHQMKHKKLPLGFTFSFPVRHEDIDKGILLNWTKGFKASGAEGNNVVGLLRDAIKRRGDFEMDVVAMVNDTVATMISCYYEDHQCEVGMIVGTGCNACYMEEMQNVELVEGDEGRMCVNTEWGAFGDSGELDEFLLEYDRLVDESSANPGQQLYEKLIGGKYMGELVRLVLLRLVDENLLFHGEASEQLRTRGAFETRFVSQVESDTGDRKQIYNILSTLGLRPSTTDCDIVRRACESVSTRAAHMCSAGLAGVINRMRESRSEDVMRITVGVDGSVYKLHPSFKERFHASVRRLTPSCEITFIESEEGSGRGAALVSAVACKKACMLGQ
T1 sequence (Q14397 whole entry, looked up): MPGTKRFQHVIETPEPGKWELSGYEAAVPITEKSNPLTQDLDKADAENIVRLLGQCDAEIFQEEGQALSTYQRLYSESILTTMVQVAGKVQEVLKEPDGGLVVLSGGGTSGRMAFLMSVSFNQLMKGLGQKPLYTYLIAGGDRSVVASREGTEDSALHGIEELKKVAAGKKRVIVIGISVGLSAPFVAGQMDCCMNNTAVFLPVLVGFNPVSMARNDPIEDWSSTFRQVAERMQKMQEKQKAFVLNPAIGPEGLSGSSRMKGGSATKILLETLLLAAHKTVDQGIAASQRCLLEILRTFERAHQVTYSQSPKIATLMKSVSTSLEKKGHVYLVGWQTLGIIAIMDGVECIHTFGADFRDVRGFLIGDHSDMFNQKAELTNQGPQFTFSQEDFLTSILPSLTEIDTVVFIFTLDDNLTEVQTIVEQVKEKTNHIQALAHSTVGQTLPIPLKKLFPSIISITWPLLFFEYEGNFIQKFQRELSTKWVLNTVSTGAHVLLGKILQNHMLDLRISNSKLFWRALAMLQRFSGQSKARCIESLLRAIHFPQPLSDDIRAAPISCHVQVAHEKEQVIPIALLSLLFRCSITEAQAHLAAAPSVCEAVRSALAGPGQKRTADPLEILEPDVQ

Cc1c(C(=O)c2cccc3ccccc23)c2cccc3c2n1[C@H](CN1CCOCC1)CO3
inactive: outcome [1] | outcome [2] | outcome [3] | outcome [4] | outcome [5]

CNCCc1ccc(O)c(O)c1
inactive: outcome [1] | outcome [2] | outcome [3] | outcome [4] | outcome [5]

CC(=O)Nc1ccc(OC[C@](C)(O)C(=O)Nc2ccc([N+](=O)[O-])c(C(F)(F)F)c2)cc1
inactive: outcome [6]

Cc1c(C(=O)Nc2cccc(C(F)(F)F)c2)cc(-c2ccccc2)n1CCCN1CCOCC1
inactive: outcome [6]

C#CCOC(=O)C1=CCCN(C)C1
inactive: outcome [1] | outcome [2] | outcome [3] | outcome [4] | outcome [5]

CCCN1CCC[C@H](c2cccc(O)c2)C1
inactive: outcome [1] | outcome [2] | outcome [3] | outcome [4] | outcome [5]

O=C(O)Cc1cnc[nH]1
inactive: outcome [1] | outcome [2] | outcome [3] | outcome [4] | outcome [5]

CC(=O)[O][Hg][c]1ccccc1
inactive: Potency [7]
active: Potency [8] 1.33 µM | Potency [9] 35.5 µM and 14.1 µM

O=C(O)COc1ccccc1
inactive: Potency [7] | Potency [8] | max response [9] -7.55%

CCOCCOC(C)=O
inactive: Potency [7] | Potency [8] | max response [9] 4.03%

CCCCc1ccc(C(=O)O)nc1
inactive: outcome [1] | outcome [2] | outcome [3] | outcome [4] | outcome [5]

Cc1cc(O)ccc1Cl
inactive: Potency [7] | Potency [8] | max response [9] 3.07%

c1ccc2occc2c1
inactive: Potency [7]

CC(C)NC(C)Cc1ccc(I)cc1 (centres undefined)
inactive: outcome [1] | outcome [2] | outcome [3] | outcome [4] | outcome [5]

Nc1ccc(Sc2ccc(N)cc2)cc1
inactive: Potency [7] | Potency [8] | max response [9] 10% and -10.9%

CCCN1CCO[C@@H]2c3cc(O)ccc3OC[C@H]21
inactive: outcome [1] | outcome [2] | outcome [3] | outcome [4] | outcome [5]

NC1CCc2cc(O)c(O)cc2C1 (centres undefined)
inactive: outcome [1] | outcome [2] | outcome [3] | outcome [4] | outcome [5]

CN[C@@H]1C[C@@H](c2ccc(Cl)c(Cl)c2)c2ccccc21
inactive: outcome [1] | outcome [2] | outcome [3] | outcome [4] | outcome [5]

[Cl][In]([Cl])[Cl]
active: Potency [7] 42.2 µM

COc1cc(C(O)CN)ccc1O (centres undefined)
inactive: outcome [1] | outcome [2] | outcome [3] | outcome [4] | outcome [5]

C[C@]12CCC3C(CC[C@H]4C[C@H](O)CC[C@]34C)C1CC[C@@H]2C(=O)CO (some centres undefined)
inactive: outcome [1] | outcome [2] | outcome [3] | outcome [4] | outcome [5]

NC(=NCCC[C@H](N)C(=O)O)N[N+](=O)[O-]
inactive: outcome [1] | outcome [2] | outcome [3] | outcome [4] | outcome [5]

C=CC(=O)NCNC(=O)C=C
inactive: Potency [7] | Potency [8] | max response [9] 1.98% and -12.5%

O=C(N[C@H]1CN2CCC1CC2)c1ccc(Cl)cc1
inactive: outcome [1] | outcome [2] | outcome [3] | outcome [4] | outcome [5]

c1ccc2sc(C3(N4CCCCC4)CCCCC3)cc2c1
inactive: outcome [1] | outcome [2] | outcome [3] | outcome [4] | outcome [5]

O=C(O)CC[N+](=O)[O-]
inactive: outcome [1] | outcome [2] | outcome [3] | outcome [4] | outcome [5]

CN(C)[C@@H]1C(=O)C(C(N)=O)=C(O)[C@@]2(O)C(=O)C3=C(O)c4c(O)cccc4[C@@](C)(O)[C@H]3[C@H](O)[C@@H]12
inactive: Potency [7] | Potency [8] | max response [9] -0.377% and -4.28% and 10.9%

CC[C@@H](C(N)=O)N1CCCC1=O
inactive: outcome [1] | outcome [2] | outcome [3] | outcome [4] | outcome [5]

CCCN(CCC)c1c([N+](=O)[O-])cc(S(N)(=O)=O)cc1[N+](=O)[O-]
inactive: Potency [7]

C1CCC(NC2CCCCC2)CC1
inactive: Potency [7] | Potency [8] | max response [9] 1.26% and -8.57% and 6.08%

NCCc1c[nH]c2ccccc12
inactive: outcome [1] | outcome [2] | outcome [3] | outcome [4] | outcome [5]

CCCN(CCC)C1CCc2ccc(O)cc2C1 (centres undefined)
inactive: outcome [1] | outcome [2] | outcome [3] | outcome [4] | outcome [5]

NC(CP(=O)(O)O)C(=O)O (centres undefined)
inactive: outcome [1] | outcome [2] | outcome [3] | outcome [4] | outcome [5]

Cc1nccc2c1[nH]c1ccccc12
inactive: outcome [1] | outcome [2] | outcome [3] | outcome [4] | outcome [5]

CCCN(CCC)[C@@H]1CCc2ccc(O)cc2C1
inactive: outcome [1] | outcome [2] | outcome [3] | outcome [4] | outcome [5]

CC(=O)NCCc1c[nH]c2ccccc12
inactive: outcome [1] | outcome [2] | outcome [3] | outcome [4] | outcome [5]

O=C(O)[C@@H]1CCN1
inactive: outcome [1] | outcome [2] | outcome [3] | outcome [4] | outcome [5]
